The nature of assay [1]: qHTS assay to identify small molecule antagonists of the estrogen receptor alpha (ER-alpha) signaling pathway using the BG1 cell line in the presence of 0.1 nM 17-beta-estradiol - cell viability counter screen (AID 1259241). Note: nearly all actives have a fitted effect of over 40% in size. Note: potency is the fitted concentration of half-maximal effect. An outline of the steps:
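Cytotoxicity counter-screen: live-cell protease activity measured by fluorescence (30 min reagent step) in the same wells. Cells were VM7Luc4E2 with endogenous ER-alpha and ERE-driven luciferase, treated 22 hr at 37C alongside 0.1 nM 17beta-estradiol final.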
For orientation: Quantitative high-throughput screening tests each substance at several concentrations.

The nature of assay [2]: qHTS assay to identify small molecule antagonists of the androgen receptor (AR) signaling pathway using the MDA cell line in the presence of 0.5 nM R1881 - cell viability counter screen (AID 1259242). Note: nearly all actives have a fitted effect of over 45% in size. Note: potency is the fitted concentration of half-maximal effect. An outline of the steps: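 MDA-kb2 cells (human breast carcinoma, stably carrying MMTV-luciferase reporter) were exposed to compounds with 0.5 nM R1881 (final) for 16 hr at 37C, 0% CO2; viability then read as live-cell protease fluorescence (CellTiter-Fluor, 30 min) in the same wells.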

Assay [3] concerns the target Estrogen receptor (Homo sapiens) (UniProt P03372). Briefly: qHTS assay to identify small molecule antagonists of the estrogen receptor alpha (ER-alpha) signaling pathway using the BG1 cell line in the presence of 0.1 nM 17-beta-estradiol (AID 1259244). Note: nearly all actives have a fitted effect of over 50% in size. Note: potency is the fitted concentration of half-maximal effect. In a few lines:
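VM7Luc4E2 cells (endogenous full-length ER-alpha, stable 4xERE-luciferase) were grown 5 days in phenol red-free medium with charcoal-stripped FBS, then exposed 22 h at 37C to compounds plus 0.1 nM (final) 17beta-estradiol; ONE-Glo luminescence read-out.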

Assay [4] is described as follows: qHTS assay to identify small molecule HDAC inhibitors (AID 1259364). Note: nearly all actives have a fitted effect of over 45% in size. Note: potency is the fitted concentration of half-maximal effect. An outline of the steps:
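Wild-type HCT-116 cells were plated overnight, exposed to compounds for 2 h at 37 °C, then given HDAC-Glo class I/II luminogenic reagent for 30 min at room temperature before luminescence was read.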

Assay [5] in a line: qHTS assay to identify small molecule HDAC inhibitors - cell viability counter screen (AID 1259365). Note: nearly all actives have a fitted effect of over 50% in size. Note: potency is the fitted concentration of half-maximal effect. An outline of the steps:
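CellTiter-Glo luminescence (30 min, room temperature) reported viability after a 2 h compound exposure at 37 C. Cells: wild-type HCT-116, 1,500 per well, seeded the night before.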

A short description of assay [6]: qHTS assay to identify small molecule agonists of the sonic hedgehog signaling (Shh) pathway - cell viability counter screen (AID 1259366). Note: nearly all actives have a fitted effect of over 50% in size. Note: potency is the fitted concentration of half-maximal effect. An outline of the steps:
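Cytotoxicity counter screen: CellTiter-Fluor reagent added after 23 h compound exposure, then 1 h at 37C and fluorescence read. Cells were 3T3 Gli1-Luc, seeded 2,000 per well and dosed 4 h post-plating.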

Assay [7] is described as follows: qHTS assay to identify small molecule antagonists of the sonic hedgehog signaling (Shh) pathway - cell viability counter screen (AID 1259367). Note: nearly all actives have a fitted effect of over 55% in size. An outline of the steps:
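NIH/3T3-derived Gli1-Luc reporter cells, 2,000/well, plated 4 hr before compound addition, then stimulated with conditioned medium for 24 hr at 37C. Viability measured in the same wells by CellTiter-Fluor fluorescence, reagent added at 23 hr for 1 hr.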

Assay [8] is described as follows: qHTS assay to identify small molecule agonists of the sonic hedgehog signaling (Shh) pathway (AID 1259368; calls by dose curve; note: series mostly up to about 92 µM; nearly all actives have a fitted effect of over 15% in size). In a few lines: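 NIH/3T3-derived 3T3Gli1-Luc cells carrying a stably integrated Gli1 response element–firefly luciferase reporter were plated, left 4 hr at 37 C, then given compounds in DMSO for 24 hr. Luminescence was read 30 min after adding luciferase reagent.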

“And” between values parts separate entries of the source, which are not always exact repeats. Equal values may be shown once. A number with no mark means an inactive call. Records with an inconclusive call do not appear. The source made the active and inactive calls. Unless noted, calls come from the whole dose curve; as a rule, active = well fitted curve in the direction sought with a large enough effect in the repeat runs; inconclusive = weak or mixed curves; inactive = no such curve, though single readings can be large; an effect the other way counts as inactive or inconclusive.

Sequence of Estrogen receptor (Homo sapiens) (P03372 whole entry, looked up): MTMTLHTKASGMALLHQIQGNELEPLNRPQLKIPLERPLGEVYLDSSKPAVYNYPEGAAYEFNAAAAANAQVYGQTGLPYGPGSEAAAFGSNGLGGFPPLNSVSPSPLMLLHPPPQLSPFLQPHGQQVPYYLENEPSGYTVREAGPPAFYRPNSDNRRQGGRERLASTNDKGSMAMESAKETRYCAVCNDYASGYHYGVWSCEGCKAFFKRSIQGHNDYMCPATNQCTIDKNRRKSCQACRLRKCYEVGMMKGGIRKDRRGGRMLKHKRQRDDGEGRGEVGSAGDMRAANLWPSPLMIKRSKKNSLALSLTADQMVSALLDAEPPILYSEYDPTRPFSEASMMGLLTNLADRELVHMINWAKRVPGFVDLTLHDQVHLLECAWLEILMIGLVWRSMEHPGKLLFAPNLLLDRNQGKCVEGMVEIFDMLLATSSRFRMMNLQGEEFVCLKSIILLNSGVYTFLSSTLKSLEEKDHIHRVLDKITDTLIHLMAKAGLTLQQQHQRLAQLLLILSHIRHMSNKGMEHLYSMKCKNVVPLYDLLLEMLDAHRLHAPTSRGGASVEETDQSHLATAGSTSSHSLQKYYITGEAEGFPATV

Consider `Clc1ccc(C(c2ccc(Cl)cc2)C(Cl)Cl)cc1`, for which the Potency result in assay [1], in assay [2], in assay [3], in assay [4], in assay [5] and in assay [6] was “inactive” throughout. The Potency result in assay [7] and in assay [8] was “inactive” in each case.

On to `COP(=S)(NC(C)C)Oc1ccc(C)cc1[N+](=O)[O-]` (configuration not stated), for which the Potency entry in assay [1], in assay [2], in assay [4], in assay [5], in assay [6] and in assay [8] was “inactive” throughout. The Potency in assay [3] was 17.2 µM (active).

Consider `[O]=[Cr][O][Cr]=[O]`, for which the Potency entry in assay [1], in assay [2], in assay [3], in assay [4], in assay [5] and in assay [6] was “inactive” throughout. Also, the Potency result in assay [7] and in assay [8] was “inactive” each time.

As for `CC(C)(C)c1ccc(OP(=O)(Oc2ccccc2)Oc2ccccc2)cc1`, the Potency result in assay [1], in assay [2], in assay [3], in assay [4], in assay [5] and in assay [6] was “inactive” throughout. In addition, the Potency entry in assay [8] is “inactive”.

`CC(Cc1ccc(OCC(=O)O)cc1)NCC(O)c1csc(C(F)(F)F)n1` (configuration not stated): the Potency entry in assay [1], in assay [2], in assay [3], in assay [4], in assay [5] and in assay [8] was “inactive” throughout. Further, the Potency in assay [6] is 6.11 µM (active).

Turning to `O=C(O)[C@H](O)[C@@H](O)C(=O)O`, the Potency entry in assay [1], in assay [2], in assay [3], in assay [4], in assay [5] and in assay [6] was “inactive” throughout. Further, the Potency entry in assay [7] and in assay [8] was “inactive” throughout.

Take `CCCCN(CCCC)C(=S)S`: the Potency entry in assay [1], in assay [2], in assay [3], in assay [4], in assay [5] and in assay [6] was “inactive” throughout. The Potency result in assay [8] is “inactive”.

On to `CCOC(=O)CCN(SN(C)C(=O)Oc1cccc2c1OC(C)(C)C2)C(C)C`, for which the Potency result in assay [1], in assay [2], in assay [3], in assay [4], in assay [5] and in assay [6] was “inactive” throughout. In addition, the Potency result in assay [7] and in assay [8] was “inactive” throughout.

Regarding `CC(Cl)CCl` (configuration not stated), the Potency result in assay [1], in assay [2], in assay [3], in assay [4], in assay [5] and in assay [6] was “inactive” throughout. Also, the Potency entry in assay [7] and in assay [8] was “inactive” each time.

On to `c1ccc(N=NNc2ccccc2)cc1`, for which the Potency result in assay [1], in assay [2], in assay [3], in assay [5], in assay [6] and in assay [8] was “inactive” in each case. In assay [4], the Potency is 15.9 µM (active) and 24.3 µM (active).

Regarding `CCCCc1ccccc1`, the Potency result in assay [1], in assay [2], in assay [3], in assay [4], in assay [5] and in assay [6] was “inactive” in each case. Moreover, the Potency result in assay [7] and in assay [8] was “inactive” in each case.

On to `C=Cc1cccc(CCl)c1`, for which the Potency entry in assay [1], in assay [2], in assay [3], in assay [4], in assay [5] and in assay [6] was “inactive” each time. Also, the Potency result in assay [7] and in assay [8] was “inactive” in each case.

With `CSC(=O)c1c(C(F)F)nc(C(F)(F)F)c(C(=O)SC)c1CC(C)C`, the Potency result in assay [1], in assay [2], in assay [3], in assay [4], in assay [5] and in assay [6] was “inactive” each time. Further, the Potency entry in assay [7] and in assay [8] was “inactive” each time.

For the compound `CCCCN(CCCC)C(=S)[S-].CCCCN(CCCC)C(=S)[S-].[Ni+2]`, the Potency entry in assay [1], in assay [2], in assay [3], in assay [4], in assay [5] and in assay [6] was “inactive” throughout. Also, the Potency result in assay [7] and in assay [8] was “inactive” in each case.

In the case of `BrCC(Br)(Br)Br`, the Potency entry in assay [1], in assay [2], in assay [3], in assay [4], in assay [6] and in assay [7] was “inactive” throughout. Besides, the Potency result in assay [8] was “inactive”.

As for `O=[N+]([O-])c1ccccc1-c1ccccc1`, the Potency result in assay [1], in assay [2], in assay [3], in assay [4], in assay [5] and in assay [6] was “inactive” throughout. Besides, the Potency result in assay [8] was “inactive”.

As for `COP(=S)(OC)Oc1ccc([N+](=O)[O-])c(C)c1`, the Potency result in assay [1], in assay [2], in assay [3], in assay [4], in assay [5] and in assay [6] was “inactive” each time. Besides, the Potency result in assay [8] was “inactive”.

On to `CNC(=O)/C=C(\C)OP(=O)(OC)OC`, for which the Potency result in assay [1], in assay [2], in assay [3], in assay [4], in assay [5] and in assay [6] was “inactive” throughout. Further, the Potency result in assay [7] and in assay [8] was “inactive” in each case.

In the case of `Oc1ccc(Cl)c(Cl)c1`, the Potency result in assay [1], in assay [2], in assay [3], in assay [4], in assay [5] and in assay [6] was “inactive” in each case. Also, the Potency entry in assay [7] and in assay [8] was “inactive” throughout.

For `COC(=O)/C=C(\C)OP(=O)(OC)OC`, the Potency result in assay [1], in assay [2], in assay [3], in assay [4], in assay [5] and in assay [6] was “inactive” each time. In addition, the Potency entry in assay [7] and in assay [8] was “inactive” in each case.

Consider `Oc1cc(Cl)cc(Cl)c1`, for which the Potency entry in assay [1], in assay [2], in assay [3], in assay [4], in assay [5] and in assay [6] was “inactive” in each case. Besides, the Potency entry in assay [8] was “inactive”.

`COP(=S)(OC)Oc1nc(Cl)c(Cl)cc1Cl`: the Potency entry in assay [1], in assay [2], in assay [3], in assay [4], in assay [6] and in assay [7] was “inactive” in each case. Besides, in assay [8], the Potency entry was “inactive”.

Turning to `O=[N+]([O-])c1ccc(CCl)cc1`, the Potency entry in assay [1], in assay [2], in assay [3], in assay [4], in assay [5] and in assay [6] was “inactive” in each case. Besides, the Potency entry in assay [7] and in assay [8] was “inactive” in each case.

With `O=c1c2ccccc2c(=O)c2c1cc(Cl)c1[nH]c3c([nH]c12)c(Cl)cc1c(=O)c2ccccc2c(=O)c13`, the Potency result in assay [1], in assay [2], in assay [3], in assay [4], in assay [5] and in assay [6] was “inactive” each time. In addition, the Potency result in assay [7] and in assay [8] was “inactive” in each case.

Take `Oc1cccc(Cl)c1Cl`: the Potency result in assay [1], in assay [2], in assay [3], in assay [4], in assay [5] and in assay [6] was “inactive” in each case. For the same compound, the Potency entry in assay [7] and in assay [8] was “inactive” throughout.

Regarding `CC[C@H](C)[C@H]1O[C@]2(C=C[C@@H]1C)C[C@@H]1C[C@@H](C/C=C(\C)[C@@H](O[C@H]3C[C@H](OC)[C@@H](O[C@H]4C[C@H](OC)[C@@H](NC)[C@H](C)O4)[C@H](C)O3)[C@@H](C)/C=C/C=C3\CO[C@@H]4[C@H](O)C(C)=C[C@@H](C(=O)O1)[C@]34O)O2`, the Potency in assay [1] was 15.4 µM (active); in assay [2], 17.2 µM (active); in assay [3], 10.9 µM (active); in assay [5], 48.6 µM (active); in assay [6], 12.2 µM (active). For the same compound, the Potency entry in assay [4] and in assay [8] was “inactive” each time.
